Compound activity (PubChem BioAssay)
CYP2C9 act: CYP2C9 (human) activation; P11712; 96,000 compounds, 1.4% hits; AID 1024; recombinant CYP2C9, luciferin-H conversion, luminescence; active compounds read high; factor 1 = untreated enzyme, 0 = blocked; activation factor at 5 µM;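 active = activation factor of 2 or more for CYP2C9 at a 5 µM dose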;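 note: 0 = sulfaphenazole-blocked wells and 1 = vehicle-only wells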
Cav3 T inh: inhibitors of human Cav3.2 T-type calcium channel; O95180; Cav3.2-expressing cells, Fluo-4 calcium fluorescence FDSS; active compounds read low; B-score at 10 µM; 100,000 compounds, 4% hits; AID 449739;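 active = single-dose well whose peak fluorescence ratio is a statistical outlier from its plate by either plate-standardised score or position-corrected B-score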
CYP2C9 inh: blocks human cytochrome P450 2C9. inhibition, % at 5 µM. AID 777. CYP2C9 Supersomes, luciferin-H conversion, luminescence. 96,000 compounds, 20% hits;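 active = blocking of liver enzyme CYP2C9 beyond about 50% at 5 µM, limit read from the data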
CYP2C19 activ: activators of human cytochrome P450 2C19; P33261; recombinant CYP2C19, luciferin-H EGE luminescence; active compounds read high; 0 = fully inhibited enzyme, 1 = untreated enzyme; activation factor at 5 µM; 96,000 tested, under 10 active; AID 1025;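 active = activation factor of at least 2 at 5 µM in the primary screen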;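 note: 0 = wells with 2.5 mM tranylcypromine and 1 = vehicle-only wells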
CYP2C19 inhib: inhibitors of human CYP2C19; 96,000 compounds, 21% hits; P33261; CYP2C19 Supersomes, luciferin-H EGE luminescence, 30 min; inhibition, % at 5 µM;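 active = CYP2C19 inhibition above a set limit at 5 µM in the primary screen, cut at about 50% in these data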;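 note: plate controls were negative control wells for no effect and 2.5 mM tranylcypromine positive control for full effect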
* hit, by the source's call; nt = no result given. Only some compounds are listed: those with a hit (about 27% of all), similar ones and a draw of the others.

SMILES | CYP2C9 act | Cav3 T inh | CYP2C9 inh | CYP2C19 activ | CYP2C19 inhib
CCC(=O)Nc1ccc(C(=O)c2ccccc2)cc1 | 2* | -0.015 | -102 | 0.8 | 25
CCc1ccc(C(C(=O)NCCOC)N(C(=O)Cn2nnc3ccccc32)c2cccnc2)cc1 (stereo not given) | nt | 0.84 | nt | nt | nt
COc1ccc(C2C(C(=O)NCCN(C)C)c3ccccc3C(=O)N2C)cc1OC (stereo not given) | 1.1 | -0.00028 | -12 | 1.2 | -21
CCOC(=O)C1=C(C)N=c2s/c(=C\c3ccc(OC(C)=O)c(OCC)c3)c(=O)n2C1/C=C/c1ccccc1 (stereo not given) | 0.3 | nt | 72* | 0.6 | 39
CCn1c(SCc2ccc(C#N)cc2)nnc1-c1ccc(S(=O)(=O)N2CCCCC2)cc1 | 0.9 | -1.7 | 10 | 0.8 | 17
COC(=O)c1c(NS(=O)(=O)c2ccc3ccccc3c2)sc2c1CCCC2 | 0 | -3.6 | 98* | 0 | 100*
COc1ccc(NCCNc2ccc(OC)cc2)cc1 | 0.9 | 0.56 | 12 | 0.4 | 56*
Cn1nnc2cc(C(=O)NC3CCCCC3)ccc21 | 1 | 0.28 | -4 | 1 | 2
Cc1nc2ccccc2c(=O)n1NCc1cc(Br)cs1 | 0.8 | -0.96 | 19 | 0.6 | 42
O=C(CSc1nc2ccccc2[nH]1)Nc1c(F)cccc1F | 0.6 | -0.17 | 41 | 0.5 | 51*
Cc1ccc(NC(=O)c2cc(=O)c3ccccc3o2)cc1 | 0.9 | 1.9 | 7 | 0.7 | 30
CC(C)(C)c1ccc(S(=O)(=O)NCCOCC(F)(F)C(F)F)cc1 | 2.4* | -3.8* | -141 | 0 | 97*
Cc1cc(C(=O)OCn2nnc3ccccc3c2=O)c(C)o1 | 0.6 | -0.024 | 38 | 0.5 | 53*
C#CCOCCOCCOCCNc1nc(N2CCN(C(=O)[C@H](C(C)C)n3cc(CCO)nn3)CC2)nc(N2CCN(C(=O)[C@H](CCCCN)n3cc(CCCC)nn3)CC2)n1 | nt | -0.1 | nt | nt | nt
COc1cc(F)c(C(=O)NC(C)(C)CO)cc1OC | nt | 0.89 | nt | nt | nt
O=C(C1=COCCO1)N1CCN(S(=O)(=O)c2cccc(Cl)c2Cl)CC1 | 0.8 | 1.2 | 17 | 0.7 | 25
COC(=O)c1cnn(-c2ccc(C)c(C)c2)c1-n1cccc1 | nt | -0.92 | nt | nt | nt
O=C(Cn1nnc(-c2ccccc2NC(=O)c2cccs2)n1)Nc1ccccc1 | 0.2 | 0.043 | 76* | 0.8 | 23
COc1ccccc1C(=O)O/N=C(\N)c1ccc(Cl)cc1 | 3* | 0.61 | -199 | 1 | 0
COc1ccc(CC(=O)NCCN2CCCC2)cc1 | 0.9 | 1.2 | 5 | 1 | 2
CCC(C)(C)n1nnnc1C(c1cc2cc(C)ccc2[nH]c1=O)N1CCCC1 (stereo not given) | 0.8 | 0.18 | 17 | 1 | 1
Cc1cc(NC(=O)c2cc3nc4c(c(C(F)(F)F)n3n2)CCc2ccccc2-4)no1 | 0.9 | nt | 12 | 0.9 | 7
CCOC(=O)CCCNC(=O)COc1ccccc1C#N | 1 | -0.079 | 3 | 0.7 | 33
Cc1ccc(NC(=O)CNc2cccc(C)c2C)c(C)c1 | 0.5 | -2.2 | 52* | 0.4 | 64*
C=CCn1c(SCC(=O)NC(=O)NCCC)nnc1C1CCCCC1 | 0.3 | 0.35 | 66* | 0.4 | 58*
SMILES | CYP2C9 act | Cav3 T inh | CYP2C9 inh | CYP2C19 activ | CYP2C19 inhib
CCc1[nH]nc2c1C(c1cccnc1)C(C#N)=C(N)O2 (stereo not given) | 1.1 | 0.034 | -6 | 1.1 | -6
N#Cc1c(SCc2ccccc2)nc(N2CCOCC2)c2c1CCCC2 | 0.1 | -5.4* | 92* | 0.7 | 35
C=CCn1c(SCc2cc(=O)n3ccsc3n2)nnc1C1CCCCC1 | 1 | 0.082 | 1 | 0.1 | 88*
Cc1ccc(Cl)cc1NC(=O)CCC(=O)Nc1cc(Cl)ccc1C | 0.9 | nt | 14 | 1.2 | -23
c1ccc(COn2nnc3ccccc32)c(COn2nnc3ccccc32)c1 | 0.1 | -4.8* | 93* | 0 | 99*
O=C(Nc1ccc2c(c1)OCO2)Nc1ccc(Br)cn1 | 0.9 | 0.16 | 10 | 0.9 | 12
O=C(CSc1nnnn1C1CCCC1)Nc1cccc(NC(=O)c2ccco2)c1 | 0.2 | -0.44 | 83* | 0.2 | 83*
COc1ccc(CNC(=O)CSCc2cnn(-c3ccccc3)c2-n2cccc2)cc1 | 0 | -7* | 98* | 0 | 96*
CN(C)S(=O)(=O)c1ccc(C(=O)NCCSc2ccccc2)cc1 | 0.9 | -0.26 | 10 | 0.9 | 8
CCCCCCC1/C(=N/O)CCC1C(=O)OC (stereo not given) | 0.6 | -1.2 | 44 | 0.3 | 66*
CCN(CC(=O)Nc1cc(C)nn1-c1nc(C)cc(C)n1)Cc1ccccc1 | 0.2 | nt | 83* | 0.3 | 69*
N#C/C(=C/c1ccc(N2CCOCC2)o1)c1nc2ccccc2[nH]1 | nt | -10* | nt | nt | nt
COc1cc(-c2cc(C(F)(F)F)n3ncc(C(=O)O)c3n2)cc(OC)c1OC | 0.7 | 0.27 | 33 | 0.7 | 26
Cc1ccc(CN(C(=O)C(F)(F)F)C(C(=O)NC2CCCCC2)c2ccco2)cc1 (stereo not given) | nt | -5.4* | nt | nt | nt
Cc1csc(N(C(=O)c2cccc(S(=O)(=O)N(C)C)c2)c2ccccc2)n1 | 1 | -0.11 | 0 | 0.9 | 11
COc1ccc(N2CCn3c2nc2c3c(=O)n(CCc3ccccc3)c(=O)n2C)cc1 | 0.9 | nt | 7 | 0.8 | 15
CCCCC(=O)Nc1nc(C)c(-c2csc(Nc3ccccc3OC)n2)s1 | 0.6 | -0.15 | 41 | 0.9 | 10
COCCNC(=O)C1CCC(Cn2c(=S)[nH]c3ccccc3c2=O)CC1 (stereo not given) | 0.4 | 0.85 | 61* | 0.5 | 53*
O=C(NCCSc1c[nH]c2ccccc12)c1c(F)cccc1F | nt | -0.089 | nt | nt | nt
CCOC(=O)C1=C(N)Oc2c(oc(CO)cc2=O)C1c1ccc(F)cc1 (stereo not given) | nt | 0.51 | nt | nt | nt
COc1cc(CNC2CCCCCC2)cc(OC)c1 | 1 | 0.16 | -1 | 0.6 | 37
CCOC(=O)C1C(=O)NC(SCC(N)=O)=C(C#N)C1c1ccccc1OCC (stereo not given) | 0.6 | -0.022 | 42 | 0.2 | 76*
COC(=O)c1ccc(CSc2nc3c(c(=O)n2-c2ccc(Br)cc2)SCC3)o1 | 0.1 | -3.3 | 92* | 0.1 | 90*
N#Cc1c(Sc2ncc(C(F)(F)F)cc2Cl)nsc1C/C=N\OCc1c(F)cccc1Cl | 1.8 | -0.48 | -83 | 0.7 | 33
O=S(=O)(NCc1ccccn1)c1cccc2nsnc12 | 1.3 | nt | -28 | 1 | 2
CC(=O)OC(C(=O)N1CCN(c2ccc(F)cc2)CC1)c1ccccc1 (stereo not given) | nt | 1.3 | nt | nt | nt
Cc1oc(-c2ccccc2)nc1C(=O)OCC(=O)NC(=O)NCC(C)C | 0.5 | -0.38 | 51* | 0.8 | 25
O=C(COC(=O)[C@H](Cc1ccccc1)NS(=O)(=O)c1ccccc1F)NC1CCCCC1 | 0.5 | -4.9* | 46 | 0.8 | 17
COc1ccc(CNC(=O)c2csc(Cc3ccccc3)n2)cc1 | 0.4 | nt | 59* | 0.1 | 88*
